Assay results published in PubChem BioAssay.
Active and inactive are the calls of the source.

Legend:
[1] = small molecules captured by biotinylated probe aFSTL3 – biochemical, small-molecule microarray, fluorescence 635/667, stem cell growth factor project, primary screen (AID 1064); settings: higher = more signal;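 note: measures binding of the biotinylated anti-FSTL3 antibody to printed compounds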
[2] = binders from COS7 lysate, DM2A8 probe, primary screen, torsin A project, cell lysate, small-molecule microarray, fluorescence 635/667 (AID 1065); settings: higher = more signal, COS7 lysate expressing mutant human TOR1A
[3] = small molecules captured by biotinylated probe aFGF2 – biochemical, small-molecule microarray, fluorescence 635/667, stem cell growth factor project, primary screen (AID 1067); settings: higher = more signal;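 note: measures binding of biotinylated aFGF2 protein to printed compounds on slides; z-score merges feature fluorescence and signal-to-noise across triplicate slides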
[4] = small molecules captured by biotinylated probe aFGF10 – biochemical, small-molecule microarray, fluorescence 635/667, stem cell growth factor project, primary screen (AID 1071); settings: higher = more signal;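 note: score merges 667 nm spot intensity and signal to noise from triplicate slides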
[5] = biological target: Neurogenic locus notch homolog protein 2 (Homo sapiens) (UniProt Q04721); experiment: small molecules binding Notch2 protein – biochemical, small-molecule microarray, 635 nm fluorescence, stem cell growth factors, primary screen (AID 1073); settings: higher = more signal
Neurogenic locus notch homolog protein 2 (Homo sapiens), sequence (Q04721 whole entry, looked up, canonical isoform): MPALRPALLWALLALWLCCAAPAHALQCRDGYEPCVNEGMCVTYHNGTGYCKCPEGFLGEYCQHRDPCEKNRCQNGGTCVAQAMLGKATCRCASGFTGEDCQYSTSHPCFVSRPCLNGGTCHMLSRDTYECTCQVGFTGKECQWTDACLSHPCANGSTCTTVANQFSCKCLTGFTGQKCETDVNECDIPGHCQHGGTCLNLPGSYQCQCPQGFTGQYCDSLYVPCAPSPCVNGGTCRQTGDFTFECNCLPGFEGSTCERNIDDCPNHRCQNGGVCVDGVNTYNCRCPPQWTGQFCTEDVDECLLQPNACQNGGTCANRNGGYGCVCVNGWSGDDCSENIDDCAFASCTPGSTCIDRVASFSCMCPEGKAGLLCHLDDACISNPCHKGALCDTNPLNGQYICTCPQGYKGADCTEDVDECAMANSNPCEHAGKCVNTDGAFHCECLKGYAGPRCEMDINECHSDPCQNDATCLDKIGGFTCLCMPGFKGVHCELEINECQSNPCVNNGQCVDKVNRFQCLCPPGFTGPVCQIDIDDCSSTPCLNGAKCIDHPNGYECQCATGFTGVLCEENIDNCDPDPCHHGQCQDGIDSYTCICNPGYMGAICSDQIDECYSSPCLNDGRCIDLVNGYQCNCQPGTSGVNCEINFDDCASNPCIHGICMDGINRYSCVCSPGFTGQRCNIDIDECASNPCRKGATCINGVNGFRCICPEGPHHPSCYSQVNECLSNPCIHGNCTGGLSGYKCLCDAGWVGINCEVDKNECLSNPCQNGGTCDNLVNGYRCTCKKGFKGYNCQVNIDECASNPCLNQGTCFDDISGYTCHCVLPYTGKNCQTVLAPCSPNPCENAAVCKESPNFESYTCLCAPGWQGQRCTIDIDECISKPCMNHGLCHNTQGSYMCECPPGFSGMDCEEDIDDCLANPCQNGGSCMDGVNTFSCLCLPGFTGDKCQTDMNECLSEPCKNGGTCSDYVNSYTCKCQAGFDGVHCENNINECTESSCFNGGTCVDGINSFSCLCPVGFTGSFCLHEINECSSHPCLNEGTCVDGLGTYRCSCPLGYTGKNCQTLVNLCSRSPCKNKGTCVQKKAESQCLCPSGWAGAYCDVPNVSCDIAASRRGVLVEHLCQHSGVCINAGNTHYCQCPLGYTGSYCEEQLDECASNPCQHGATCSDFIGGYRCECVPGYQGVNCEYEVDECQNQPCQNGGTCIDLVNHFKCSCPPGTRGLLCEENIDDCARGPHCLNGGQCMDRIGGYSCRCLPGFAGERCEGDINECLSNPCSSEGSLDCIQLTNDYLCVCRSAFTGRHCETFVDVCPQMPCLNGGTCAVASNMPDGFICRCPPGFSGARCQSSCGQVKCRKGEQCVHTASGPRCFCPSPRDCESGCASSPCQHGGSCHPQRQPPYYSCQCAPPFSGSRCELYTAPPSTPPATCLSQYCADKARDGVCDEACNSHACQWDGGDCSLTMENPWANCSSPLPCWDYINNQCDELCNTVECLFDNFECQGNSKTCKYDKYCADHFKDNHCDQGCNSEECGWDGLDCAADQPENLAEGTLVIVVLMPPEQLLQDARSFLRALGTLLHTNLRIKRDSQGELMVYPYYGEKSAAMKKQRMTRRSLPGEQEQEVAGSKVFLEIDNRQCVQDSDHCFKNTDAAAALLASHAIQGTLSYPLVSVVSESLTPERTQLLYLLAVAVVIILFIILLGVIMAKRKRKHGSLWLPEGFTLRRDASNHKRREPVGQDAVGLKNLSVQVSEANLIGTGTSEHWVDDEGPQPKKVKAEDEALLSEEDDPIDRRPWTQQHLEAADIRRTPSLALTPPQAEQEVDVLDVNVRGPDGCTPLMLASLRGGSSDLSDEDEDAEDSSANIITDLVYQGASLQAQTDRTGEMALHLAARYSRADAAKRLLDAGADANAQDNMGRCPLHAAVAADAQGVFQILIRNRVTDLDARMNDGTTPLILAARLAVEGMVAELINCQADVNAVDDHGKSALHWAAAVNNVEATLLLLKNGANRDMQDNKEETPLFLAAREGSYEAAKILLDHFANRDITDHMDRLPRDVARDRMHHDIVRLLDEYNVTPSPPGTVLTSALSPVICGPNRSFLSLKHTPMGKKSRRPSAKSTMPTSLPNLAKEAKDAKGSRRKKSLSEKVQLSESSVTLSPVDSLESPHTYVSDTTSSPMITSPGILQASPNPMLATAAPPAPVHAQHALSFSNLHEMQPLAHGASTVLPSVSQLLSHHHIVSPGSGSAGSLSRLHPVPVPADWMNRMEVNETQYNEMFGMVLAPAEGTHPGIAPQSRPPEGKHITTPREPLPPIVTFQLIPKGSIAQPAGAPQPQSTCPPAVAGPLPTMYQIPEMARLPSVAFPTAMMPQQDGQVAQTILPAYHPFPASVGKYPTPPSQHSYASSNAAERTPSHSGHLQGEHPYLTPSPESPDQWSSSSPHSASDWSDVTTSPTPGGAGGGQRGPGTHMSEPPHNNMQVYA

[6] = biological target: Pro-neuregulin-1, membrane-bound isoform (Homo sapiens) (UniProt Q02297); experiment: small molecules binding neuregulin-1 protein – biochemical, small-molecule microarray, fluorescence 635/667, psychiatric disease protein project, primary screen (AID 1075); settings: NRG1 binding, 635 nm fluorescence, higher = more signal;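 note: score combines 667 nm spot fluorescence with signal to noise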
Pro-neuregulin-1, membrane-bound isoform (Homo sapiens), sequence (Q02297 whole entry, looked up, the tested form may be a part, canonical isoform): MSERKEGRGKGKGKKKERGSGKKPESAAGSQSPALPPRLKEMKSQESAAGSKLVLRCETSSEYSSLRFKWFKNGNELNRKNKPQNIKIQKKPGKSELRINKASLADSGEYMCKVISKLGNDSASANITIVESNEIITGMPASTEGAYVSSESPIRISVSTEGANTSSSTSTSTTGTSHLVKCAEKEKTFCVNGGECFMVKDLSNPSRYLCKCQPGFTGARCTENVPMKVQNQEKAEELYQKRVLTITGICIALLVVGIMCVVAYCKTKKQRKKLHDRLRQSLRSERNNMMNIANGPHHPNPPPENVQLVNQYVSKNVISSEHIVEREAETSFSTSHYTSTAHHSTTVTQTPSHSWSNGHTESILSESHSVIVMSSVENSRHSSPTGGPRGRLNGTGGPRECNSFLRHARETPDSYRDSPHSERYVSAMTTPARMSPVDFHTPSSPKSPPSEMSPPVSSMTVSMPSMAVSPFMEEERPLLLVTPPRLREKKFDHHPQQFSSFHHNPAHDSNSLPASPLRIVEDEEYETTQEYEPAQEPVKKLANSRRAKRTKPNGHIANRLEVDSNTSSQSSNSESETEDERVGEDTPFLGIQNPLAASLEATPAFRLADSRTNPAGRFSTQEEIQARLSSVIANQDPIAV

[7] = tested on: Neuregulin-1 EGF-like domain; experiment: small molecules binding NRG1 EGF domain – biochemical, small-molecule microarray, 635 nm fluorescence, primary screen (AID 1081); settings: higher = more signal;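 note: binding of the protein to compounds printed on small-molecule microarray slides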
[8] = FRG1 expression reporter modulators in myotubes – cell-based, C2C12 myotubes, firefly/Renilla luciferase, luminescence, FRG1 inhibition for FSHD, primary screen (AID 1084); settings: FRG1 promoter luciferase, higher = more signal, called active from +8 up or from −8 down
[9] = small molecules captured by biotinylated probe aFST – biochemical, small-molecule microarray, fluorescence 635/667, stem cell growth factor project, primary screen (AID 1086); settings: higher = more signal;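 note: score merges 667 nm fluorescence with signal-to-noise of each printed compound spot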
[10] = binders of probe aHhip on microarray, primary screen, stem cell growth factor project, biochemical, small-molecule microarray, fluorescence 635/667 (AID 1087); settings: higher = more signal;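 note: score merges spot fluorescence at 667nm with spot signal to noise ratio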

| Structure (SMILES) | composite z-score [1] | composite z-score [2] | composite z-score [3] | composite z-score [4] | composite z-score [5] | composite z-score [6] | composite z-score [7] | z-score [8] | composite z-score [9] | composite z-score [10] |
| --- | --- | --- | --- | --- | --- | --- | --- | --- | --- | --- |
| [N-]=[N+]=NCc1ccccc1[C@H]1OC(c2ccc(OCCCO)cc2)=N[C@@]1(Cc1ccccc1)C(=O)NCCN1CCOCC1 | -0.714 | 0.614 | -0.0627 | 1.09 | 1.49 | 1.34 | 1.23 | -0.731 (inactive) | 0.213 | -0.0994 |
| C=C(C)[C@@H]1CC=C(C(O)C2C=CC3C(=O)N(c4ccccc4)C(=O)C3N2Nc2ccc(C#N)cc2)CC1 (stereo not given in full) | -0.266 | -0.278 | 0.169 | 0.783 | 1.65 | 1.81 | 1.33 | -1.74 (inactive) | 1.53 | -0.112 |
| CC(C)[Si]1(C(C)C)OCc2cc(-c3ccc(-c4ccc(Cl)c(Cl)c4)o3)nc(CCc3ccccc3)c21 | 0.0051 | -0.217 | -0.0332 | -0.175 | -0.412 | 0.572 | 0.261 | 0.999 (inactive) | -0.0731 | -0.201 |
| CC(=O)n1cc(C(O)C2C=CC3C(=O)N(c4ccccc4)C(=O)C3N2Nc2ccc(C(C)C)cc2)c2ccccc21 (stereo not given) | 0.657 | 0.249 | 0.125 | 0.899 | 1.55 | 1.95 | 1.15 | -0.833 (inactive) | 1.07 | -0.0645 |
| COc1ccc([Si](C)(C)[C@@H]2[C@@H](CC(=O)N3Cc4ccccc4C[C@H]3CO)O[C@]3(C(=O)N(c4ccccc4)c4ccccc43)[C@H]2C)cc1 | 0.485 | 1.02 | 0.411 | 0.934 | 0.627 | 2.35 | 1.16 | -3.5 (inactive) | 1.43 | 0.433 |
| O=C1C[C@@](C(=O)NCc2ccccc2)(c2ccc([N+](=O)[O-])cc2)[C@@H](c2ccc(CO)cc2I)N1CC12CC3CC(CC(C3)C1)C2 | -0.262 | 0.656 | -0.0412 | 0.831 | 1.2 | 0.656 | 1.15 | -1.32 (inactive) | 0.572 | 0.261 |
| O=C1C2C=CC(C(O)c3ccc4c(c3)OCO4)N(Nc3ccccc3)C2C(=O)N1c1ccccc1 (stereo not given) | 0.154 | -0.186 | 0.0917 | 0.847 | 1.55 | 1.46 | 1.09 | -0.545 (inactive) | 1.38 | -0.204 |
| COc1cc(NN2C(C(O)c3ccc(I)cc3)C=CC3C(=O)N(c4ccccc4)C(=O)C32)cc(OC)c1OC (stereo not given) | 0.32 | 0.808 | 0.145 | 0.868 | 1.55 | 2.04 | 1.35 | -2.51 (inactive) | 1.22 | 0.415 |
| C=CC1c2cc(O)c(OC)cc2CCN1Cc1ccc([N+](=O)[O-])o1 (stereo not given) | 0.29 | 0.381 | -0.0156 | 0.673 | 1.12 | 1.64 | 1.09 | -0.0303 (inactive) | 0.457 | 0.245 |
| CO[C@H]1O[C@H](CO)[C@@H](OC(=O)c2ccc(Br)cc2)[C@@H]2OC(=O)[C@H](Cc3ccccc3)C/C=C/C[C@@H](Cc3ccccc3)C(=O)O[C@@H]12 | -0.287 | 0.418 | -0.0048 | 0.706 | 0.496 | 1.64 | 0.615 | -0.215 (inactive) | -0.024 | -0.0645 |
| COC(=O)c1c2oc(c1C(=O)OC)C(=O)N1CCC[C@H]1Cn1nncc1CN(Cc1ccccc1)C(=O)N[C@H](CO)CC2 | 1.31 | 0.0712 | -0.0597 | 0.627 | 0.201 | 0.655 | 0.803 | -0.606 (inactive) | -0.152 | -0.353 |
| CN(C)CCCCNC(=O)[C@H]1C[C@H]2C(=O)N[C@@H](CCCC[N+](C)(C)C)C(=O)N2[C@H]1c1ccc(O)cc1 | -0.334 | 0.755 | -0.136 | -0.556 | -0.661 | -0.506 | 0.942 | 3.25 (inactive) | -0.31 | -0.132 |
| COc1ccc([Si](C)(C)[C@@H]2[C@@H](CCn3cc([C@H](O)c4ccccc4)nn3)O[C@]3(C(=O)N(c4ccccc4)c4ccccc43)[C@H]2C)cc1 | -0.162 | 0.297 | -0.0824 | 0.211 | 0.0701 | 0.336 | 0.75 | -0.587 (inactive) | -0.0029 | -0.122 |
| CC(=O)N1CC(C(O)C2C=CC3C(=O)NC(=O)C3N2Nc2ccc(Cl)cc2Cl)c2ccccc21 (stereo not given) | 0.856 | -0.0312 | 0.203 | 0.925 | 1.28 | 1.7 | 0.727 | 0.425 (inactive) | 0.496 | 0.0854 |
| CC(C)N1CC=CC23O[C@@H]4/C=C\CCCOC(=O)C4[C@H]2C(=O)N(CCCCCCO)[C@@H]3C1=O (stereo not given in full) | 0.59 | 0.525 | -0.0924 | 0.716 | -0.602 | 2.01 | 1.03 | 0.163 (inactive) | -0.302 | 0.139 |
| CC1(C)C(=O)C(c2ccccc2)=C2CN3C(=O)N(CCc4ccccc4)C(=O)C3(Cc3ccc(C(F)(F)F)cc3)C=C21 (stereo not given) | 0.138 | -0.2 | 0.0814 | 0.432 | 1.66 | 0.613 | 0.831 | -0.495 (inactive) | 1.67 | -0.0024 |
| CC(=O)NCCCC[C@@H]1NC(=O)[C@H]2C[C@@H](C(=O)NCCCCCNC(=O)CS)[C@@H](c3cccc(OCCO)c3)N2C1=O | -0.0107 | 0.487 | -0.133 | -0.379 | -0.544 | -0.352 | 1.03 | 0.824 (inactive) | -0.203 | -0.0074 |
